Among the test systems are T-47D breast; BT-549 breast; MDA-MB-435 melanoma; SW-620 colon; MCF7 breast; HCT-116 colon; HCC-2998 colon; KM12 colon.
Common to all, as to assay: NCI-60 one-dose screen, 48 h (100 = growth as untreated, 0 = no growth, -100 = all killed)
Settings in all cases: 10 µM unless noted

Here are results for 14 molecules from PubChem BioAssay (NCI).

SMILES strings stand for the structures. The panel holds about 83,000 compounds, 20% with a hit somewhere; the sample as a whole holds those more often.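 Compound tested at a single concentration for 48 hours in 96-well plates; a percent growth value below 10 was scored as active.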 Unmarked numbers belong to inactive results. The source made the active and inactive calls.

Consider `Cn1cc(C2=C(c3cccc4ccccc34)C(=O)NC2=O)c2cc(Br)ccc21`, for which the growth with T-47D breast is 81.3%; with BT-549 breast, 109%; with MDA-MB-435 melanoma, 95.7%; with SW-620 colon, 96.1%; in the test with MCF7 breast, 84.3%; with HCT-116 colon, 71.3%. Moreover, the growth was 126% in the test with HCC-2998 colon and 89.7% in the test on KM12 colon.

For the molecule `COc1c(F)cc(-n2c(C(=O)N3CC(F)C3)cc3cccnc32)cc1F`, the growth in the test on T-47D breast is 89.5%; in the test on BT-549 breast, 97.2%; with MDA-MB-435 melanoma it was 116%; with SW-620 colon, 104%; in the test with MCF7 breast, 105%; in the test on HCT-116 colon, 95.9%. In addition, the figures for the growth in the test on HCC-2998 colon and in the test with KM12 colon were 99.7% and 98.8%, respectively.

On to `COc1ccc2c(c1)CCNC21C(=O)Nc2c(Br)cc(Br)cc21` (configuration not stated), for which the growth was 90.3% in the test with T-47D breast; 103% in the test on BT-549 breast; 101% in the test with MDA-MB-435 melanoma; 97.4% in the test on SW-620 colon; 101% in the test on MCF7 breast; 103% with HCT-116 colon. The results for the growth with HCC-2998 colon and with KM12 colon were 105% and 104%, respectively.

`COc1ccc(-c2nnc3n(C)c(=O)c4ccccc4n23)cc1O`: the growth is 30.2% in the test on T-47D breast; 41.4% in the test on BT-549 breast; -40.8% (active) in the test with MDA-MB-435 melanoma; 23.9% in the test with SW-620 colon; 18.2% in the test on MCF7 breast; 13.1% in the test on HCT-116 colon. Also, the growth in the test with HCC-2998 colon is 33.7%; in the test with KM12 colon, 24.2%.

`N=C(N)c1ccc(-c2ccc(-c3ccc(Cl)c(Cl)c3)s2)cc1`: the growth in the test on T-47D breast is 62.1%; in the test with BT-549 breast it was 109%; in the test on MDA-MB-435 melanoma, 14.4%; with SW-620 colon it was -65.1% (active); with MCF7 breast, -62.4% (active); in the test on HCT-116 colon it was -46.6% (active). For the same molecule, the values for the growth with HCC-2998 colon and in the test with KM12 colon were -53.7% (active) and -91.4% (active), respectively.

In the case of `N=C(N)c1ccc(-c2ccc(-c3ccc(F)cc3)s2)nc1`, the growth in the test with T-47D breast was 76.3%; with BT-549 breast it was 82.1%; in the test on MDA-MB-435 melanoma, 70.2%; with SW-620 colon it was 26%; in the test on MCF7 breast it was 21.9%; in the test on HCT-116 colon, 3.54% (active). For the same molecule, the growth in the test with HCC-2998 colon was 16.2%; in the test on KM12 colon, 18.7%.

For `Nc1nc(Nc2ccc(F)cc2)nn1C(=O)c1cc(Cl)ccc1Cl`, the growth is 84.9% with T-47D breast; 80% with BT-549 breast; 88.8% in the test on MDA-MB-435 melanoma; 71.4% in the test with SW-620 colon; 48.8% with MCF7 breast; 58.6% in the test on HCT-116 colon. The growth in the test on HCC-2998 colon was 86.3%; with KM12 colon it was 51.4%.

For `N#Cc1ccccc1OCC(=O)Nc1nc2c(s1)COc1ccccc1-2`, the growth was 86.2% in the test on T-47D breast; 122% in the test on BT-549 breast; 104% in the test on MDA-MB-435 melanoma; 103% in the test on SW-620 colon; 91.4% in the test with MCF7 breast; 102% in the test with HCT-116 colon. The growth in the test with HCC-2998 colon was 103%; with KM12 colon, 105%.

Turning to `CC1=C2[C@@H](CC1)[C@]1(C)O[C@@](C3CC3)(C[C@H]1OC(=O)CO)[C@H]2OC(=O)/C=C/c1ccccc1`, the growth with T-47D breast was 82.2%; in the test with BT-549 breast, 6.63% (active); in the test on MDA-MB-435 melanoma, 104%; in the test with SW-620 colon it was 103%; with MCF7 breast, 96.4%; with HCT-116 colon, 89.4%. The growth with HCC-2998 colon is 88.4%; in the test with KM12 colon it was 97.1%.

On to `O=C1/C(=C/c2ccc(-c3ccccc3C(F)(F)F)o2)SC(=S)N1CCc1ccc(O)cc1`, for which the growth in the test with T-47D breast is 34.8%; in the test with BT-549 breast, 61.7%; with MDA-MB-435 melanoma, -14.4% (active); with SW-620 colon, 32.1%; with MCF7 breast it was 27.7%; in the test on HCT-116 colon, 33.9%. Moreover, the growth in the test on HCC-2998 colon is 81.1%; in the test with KM12 colon it was 28.2%.

`COc1ccc(C2=C(CN)C(O)NC(=NCC(=O)c3ccc4ccccc4c3)N2)cc1` (configuration not stated): the growth with T-47D breast was 101%; in the test on BT-549 breast, 99%; with MDA-MB-435 melanoma it was 103%; with SW-620 colon, 112%; with MCF7 breast, 96.2%; with HCT-116 colon it was 92.7%. Further, the results for the growth with HCC-2998 colon and in the test with KM12 colon were 107% and 97.2%, respectively.

For the molecule `Nc1ccc(-c2ccc(N)c(Br)c2)cc1Br`, the growth was 40.9% with T-47D breast; 34% with BT-549 breast; 1.83% (active) in the test on MDA-MB-435 melanoma; 47% in the test on SW-620 colon; 17.9% with MCF7 breast; 23.6% with HCT-116 colon. The figures for the growth in the test on HCC-2998 colon and in the test on KM12 colon were 64.6% and 37.3%, respectively.

Regarding `Cc1cccc(Cc2cnc(NC(=O)CCCOc3ccc(Cl)cc3)s2)c1`, the growth in the test on T-47D breast is 33.5%; in the test on BT-549 breast it was 61.5%; in the test on MDA-MB-435 melanoma it was -53.2% (active); in the test on SW-620 colon, 25%; in the test on MCF7 breast it was 20%; with HCT-116 colon, 16.4%. Also, the growth in the test on HCC-2998 colon was 48.9%; in the test on KM12 colon, 21.8%.

Turning to `COc1ccc(-c2cc3cnc4ccccc4c3oc2=O)cc1`, the growth in the test on T-47D breast was 87.1%; in the test with BT-549 breast, 101%; in the test on MDA-MB-435 melanoma, 98.6%; in the test with SW-620 colon, 95.8%; in the test with MCF7 breast it was 86.9%; in the test on HCT-116 colon, 93.3%. Besides, the results for the growth in the test with HCC-2998 colon and in the test on KM12 colon were 89.2% and 103%, respectively.
